Measurements: PubChem BioAssay AID1159580 (chemical genetic matrix, 2015)
Hit rate of the full screen: of about 5,500 compounds, about 2,000 (36%) were called active. Not shown: some 18% with an inconclusive outcome. No stated cut-off is given here; in the data, active means normalized growth mostly below about 0.91 (no sharp cut-off); inconclusive means no clear call, values can overlap the other calls; inactive means mostly above about 0.92. Some of the results follow.

Test: chemical genetic growth profiling, strain panel (AID 1159580);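 further: tested at 20 µM; growth read once vehicle control cultures reached saturation at 30 °C; 1 = growth at the plate median or of vehicle wells; lower values mean less growth of the strain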
Conditions: growth OD

Measured: normalized growth

O=C(O)c1nc2cc(Cl)c(Cl)cc2[nH]c1=O
inactive: S. cerevisiae deletion strains, locus YJR075W, strain HOC1, hits give low values 1.07 | S. cerevisiae deletion strains, locus YKL009W, strain mrt4, hits give low values 0.949 | S. cerevisiae deletion strains, locus YKL068W, hits give low values 0.981 | S. cerevisiae deletion strains, locus YKL085W, strain MDH1 (second series), hits give low values 1.02 | S. cerevisiae deletion strains, locus YKL085W, strain MDH1, hits give low values 1.02 | S. cerevisiae deletion strains, locus YKL160W, strain elf1, hits give low values 0.996 | S. cerevisiae deletion strains, locus YKL190W, strain CNB1, hits give low values 0.996 | S. cerevisiae deletion strains, locus YKR001C, strain vps1, hits give low values 0.983 | S. cerevisiae deletion strains, locus YKR026C, strain gcn3, hits give low values 1.02 | S. cerevisiae deletion strains, locus YKR091W, strain srl3, hits give low values 1.01 | S. cerevisiae deletion strains, locus YLL001W, strain dnm1, hits give low values 1.01 | S. cerevisiae deletion strains, locus YLL026W, hits give low values 1.01 | S. cerevisiae deletion strains, locus YLL041C, strain sdh2, hits give low values 1.01 | S. cerevisiae deletion strains, locus YLR027C, strain aat2, hits give low values 1.01 | S. cerevisiae deletion strains, locus YLR039C, strain RIC1, hits give low values 1.01 | S. cerevisiae deletion strains, locus YLR058C, strain SHM2, hits give low values 1 | S. cerevisiae deletion strains, locus YLR102C, strain apc9, hits give low values 0.987 | S. cerevisiae deletion strains, locus YLR113W, strain HOG1, hits give low values 0.987 | S. cerevisiae deletion strains, locus YLR221C, strain rsa3, hits give low values 1 | S. cerevisiae deletion strains, locus YLR258W, strain gsy2, hits give low values 1.02 | S. cerevisiae deletion strains, locus YLR262C, strain YPT6 (second series), hits give low values 1.02 | S. cerevisiae deletion strains, locus YLR262C, strain YPT6, hits give low values 0.981 | S. cerevisiae deletion strains, locus YLR268W, strain sec22, hits give low values 1 | S. cerevisiae deletion strains, locus YLR320W, strain mms22, hits give low values 1.02 | S. cerevisiae deletion strains, locus YLR330W, strain CHS5, hits give low values 0.994 | S. cerevisiae deletion strains, locus YLR342W, strain FKS1 (second series), hits give low values 1.02 | S. cerevisiae deletion strains, locus YLR342W, strain FKS1, hits give low values 1.03 | S. cerevisiae deletion strains, locus YLR357W, strain rsc2, hits give low values 1.01 | S. cerevisiae deletion strains, locus YLR370C, strain arc18, hits give low values 1.03 | S. cerevisiae deletion strains, locus YLR371W, strain rom2, hits give low values 0.968 | S. cerevisiae deletion strains, locus YLR384C, strain iki3, hits give low values 1 | S. cerevisiae deletion strains, locus YLR418C, strain cdc73, hits give low values 1.05 | S. cerevisiae deletion strains, locus YML016C, strain PPZ1, hits give low values 0.995 | S. cerevisiae deletion strains, locus YML032C, strain rad52, hits give low values 0.977 | S. cerevisiae deletion strains, locus YML120C, strain ndi1, hits give low values 1 | S. cerevisiae deletion strains, locus YML124C, strain tub3, hits give low values 0.993 | S. cerevisiae deletion strains, locus YMR058W, strain fet3, hits give low values 1.02 | S. cerevisiae deletion strains, locus YMR078C, strain ctf18, hits give low values 0.99 | S. cerevisiae deletion strains, locus YMR125W, strain sto1, hits give low values 1.02 | S. cerevisiae deletion strains, locus YMR129W, hits give low values 1 | S. cerevisiae deletion strains, locus YMR205C, strain PFK2, hits give low values 1.04 | S. cerevisiae deletion strains, locus YMR223W, strain ubp8, hits give low values 0.996 | S. cerevisiae deletion strains, locus YMR231W, strain pep5, hits give low values 1.02 | S. cerevisiae deletion strains, locus YMR263W, strain SAP30, hits give low values 1.02 | S. cerevisiae deletion strains, locus YMR307W, strain GAS1, hits give low values 1.04 | S. cerevisiae deletion strains, locus YNL067W, strain RPL9B, hits give low values 0.948 | S. cerevisiae deletion strains, locus YNL071W, strain lat1, hits give low values 1.01 | S. cerevisiae deletion strains, locus YNL128W, strain TEP1, hits give low values 1.04 | S. cerevisiae deletion strains, locus YNL153C, strain GIM3, hits give low values 1.03 | S. cerevisiae deletion strains, locus YNL183C, strain NPR1, hits give low values 0.933 | S. cerevisiae deletion strains, locus YNL209W, strain ssb2, hits give low values 1.01 | S. cerevisiae deletion strains, locus YNL233W, strain BNI4, hits give low values 1.03 | S. cerevisiae deletion strains, locus YNL248C, strain rpa49, hits give low values 0.984 | S. cerevisiae deletion strains, locus YNL250W, strain rad50, hits give low values 0.988 | S. cerevisiae deletion strains, locus YNL271C, strain bni1, hits give low values 0.991 | S. cerevisiae deletion strains, locus YNL298W, strain CLA4, hits give low values 0.993 | S. cerevisiae deletion strains, locus YNL307C, strain MCK1, hits give low values 1.01 | S. cerevisiae deletion strains, locus YNL322C, strain KRE1 (second series), hits give low values 1.01 | S. cerevisiae deletion strains, locus YNL322C, strain KRE1, hits give low values 0.998 | S. cerevisiae deletion strains, locus YNR049C, strain mso1, hits give low values 1.01 | S. cerevisiae deletion strains, locus YNR052C, strain pop2, hits give low values 0.982 | S. cerevisiae deletion strains, locus YOL006C, strain TOP1, hits give low values 1.09 | S. cerevisiae deletion strains, locus YOL012C, strain htz1 0.84 | S. cerevisiae deletion strains, locus YOL147C, strain pex11, hits give low values 0.998 | S. cerevisiae deletion strains, locus YOR001W, strain rrp6, hits give low values 0.994 | S. cerevisiae deletion strains, locus YOR061W, strain CKA2, hits give low values 1 | S. cerevisiae deletion strains, locus YOR069W, strain VPS5, hits give low values 0.997 | S. cerevisiae deletion strains, locus YOR070C, strain gyp1, hits give low values 1.01 | S. cerevisiae deletion strains, locus YOR080W, strain dia2, hits give low values 1.02 | S. cerevisiae deletion strains, locus YOR083W, strain WHI5, hits give low values 0.981 | S. cerevisiae deletion strains, locus YOR106W, strain vam3, hits give low values 0.994 | S. cerevisiae deletion strains, locus YOR136W, strain idh2, hits give low values 0.992 | S. cerevisiae deletion strains, locus YOR144C, strain elg1, hits give low values 0.993 | S. cerevisiae deletion strains, locus YOR184W, strain ser1, hits give low values 0.988 | S. cerevisiae deletion strains, locus YOR231W, strain MKK1, hits give low values 1.01 | S. cerevisiae deletion strains, locus YOR265W, strain rbl2, hits give low values 0.999 | S. cerevisiae deletion strains, locus YOR270C, strain vph1, hits give low values 1.05 | S. cerevisiae deletion strains, locus YOR290C, strain snf2, hits give low values 1 | S. cerevisiae deletion strains, locus YOR316C, strain cot1, hits give low values 0.987 | S. cerevisiae deletion strains, locus YPL051W, strain arl3, hits give low values 0.989 | S. cerevisiae deletion strains, locus YPL055C, strain LGE1, hits give low values 0.981 | S. cerevisiae deletion strains, locus YPL078C, strain atp4, hits give low values 1 | S. cerevisiae deletion strains, locus YPL106C, strain sse1, hits give low values 1.02 | S. cerevisiae deletion strains, locus YPL240C, strain hsp82, hits give low values 1 | S. cerevisiae deletion strains, locus YPL241C, strain CIN2, hits give low values 0.992 | S. cerevisiae deletion strains, locus YPL256C, strain CLN2, hits give low values 0.994 | S. cerevisiae deletion strains, locus YPR119W, strain clb2, hits give low values 0.996 | S. cerevisiae deletion strains, locus YPR141C, strain kar3, hits give low values 0.99 | S. cerevisiae deletion strains, locus YPR163C, strain tif3, hits give low values 0.992 | S. cerevisiae deletion strains, locus YPR167C, strain met16, hits give low values 0.996 | S. cerevisiae deletion strains, strain wtn01, hits give low values 1.01 | S. cerevisiae strains, strain wild type, hits give low values 1.01
